Screening results deposited in PubChem by The Scripps Research Institute Molecular Screening Center.
Only some compounds are listed: those with a hit (about 2.6% of all), similar ones and a draw of the others.
DNA FID counter: compounds displacing fluorescent DNA intercalator, primary screen, artefact control for HCV NS3 helicase inhibitor project, biochemical, FID fluorescence | DNA fluorescent intercalator displacement | 290,000 compounds, 0.17% hits | inhibition, % at 7.9 µM; in the data active = inhibition above about 37%;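 note: 0% = vehicle and 100% = reference compound; higher means more ethidium bromide displaced from hairpin DNA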
KLF5 inh: KLF5 expression inhibitors, primary screen, DLD-1 cells, luminescence. inhibition, % at 5 µM. 290,000 compounds, 0.23% hits. DLD-1 KLF5 promoter-luciferase reporter;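 active = inhibition above a per-plate limit of that plate's mean compound inhibition plus 3 SD, cut at about 60% in these data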;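 note: 0% = DMSO wells and 100% = LY294002 at 200 µM; higher means less KLF5 promoter-driven luciferase light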
GPR7 antagonist: GPR7 receptor antagonists, primary screen, cell-based, fluorescence, single concentration; Neuropeptides B/W receptor type 1 (Homo sapiens), P48145; AID 1861, 2009; inhibition, % at 4.4 µM; GPR7-expressing cells, fluorescence antagonist assay; 290,000 compounds, 1.1% hits; in the data active = inhibition above about 16%, passing the limit was not always enough;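 note: cells stimulated with the agonist NPW; 0% = agonist with vehicle and 100% = vehicle without agonist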
Target sequence (P48145 whole entry, looked up): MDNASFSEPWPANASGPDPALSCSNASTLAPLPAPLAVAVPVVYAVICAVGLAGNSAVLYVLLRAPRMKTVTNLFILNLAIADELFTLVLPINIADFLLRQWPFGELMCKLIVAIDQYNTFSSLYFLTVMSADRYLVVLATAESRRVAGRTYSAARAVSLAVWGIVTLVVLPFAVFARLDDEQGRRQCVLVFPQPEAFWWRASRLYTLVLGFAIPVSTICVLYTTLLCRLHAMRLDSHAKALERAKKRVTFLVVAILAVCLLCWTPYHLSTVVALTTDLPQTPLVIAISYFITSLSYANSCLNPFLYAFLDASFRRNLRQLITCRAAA
BaF3 tox: parental Ba/F3 cell viability inhibition, counter-screen for JAK2V617F inhibitor project, murine pro-B, CellTiter-Glo luminescence. 220,000 compounds, 1.1% hits. CellTiter-Glo ATP luminescence. inhibition, % at 5.6 µM;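 active = inhibition above a per-campaign cutoff, the mean inhibition of all tested compounds plus 3 SD, cut at about 27% in these data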;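 note: 0% = DMSO wells and 100% = JAK Inhibitor I control wells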
Ba/F3 V617F tox: reduced viability of JAK2V617F-dependent Ba/F3 cells, primary screen, JAK2V617F inhibitor project, cell-based, Ba/F3 EpoR-JAK2V617F, luminescence; ATP luminescence; inhibition, % at 5.6 µM; 220,000 compounds, 1.1% hits; AID 1446, 2008;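 active = inhibition above the campaign mean plus 3 SD over all tested compounds, cut at about 24% in these data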;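 note: cytokine-independent growth of Ba/F3 cells driven by EpoR plus mutant JAK2; 0% = DMSO-treated cells and 100% = JAK inhibitor I control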
IEC-6 cytotox: cytotoxicity in IEC-6 intestinal epithelial cells, primary screen, cytotoxicity control for KLF5 inhibitor project, cell-based, luminescence; IEC-6 cytotoxicity, luminescence viability; inhibition, % at 5 µM; 290,000 compounds, 0.78% hits;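 note: 0% = plate median of test compound wells and 100% = cytotoxic reference compound wells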
IEC-6 tox confirm: cytotoxic compounds in IEC-6 epithelial cells, confirmation, cytotoxicity control, cell-based, luminescence; shares compounds with IEC-6 cytotox; inhibition, % at 5 µM; IEC-6 rat intestinal epithelial viability; 1,900 compounds, 63% hits; AID 1907, 2009;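 note: 0% = vehicle and 100% = reference cytotoxic drug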
GPR7 antag conf: GPR7 receptor antagonists, confirmation, cell-based, fluorescence, single concentration. inhibition, % at 4.4 µM. 2,400 compounds, 52% hits. shares compounds with GPR7 antagonist. GPR7-expressing cells, calcium fluorescence antagonist mode. AID 1952, 2009; in the data active = inhibition above about 24%;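 note: stimulated with the GPR7 agonist NPW; 0% = agonist plus vehicle and 100% = vehicle alone without agonist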
MCHR1 antag: MCHR1 antagonists in cells, counter-screen for GPR7 antagonist project, cell-based, fluorescence, human; AID 2148, 2009; inhibition, % at 4.4 µM; MCHR1-expressing cells, fluorescence antagonist assay; shares compounds with GPR7 antagonist; 2,400 compounds, 62% hits;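 note: 0% = vehicle with agonist and 100% = vehicle without agonist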
* marks the source's active call; other numbers are inactive results; / = no result given; ! = not active in a repeat. Cut-off read from the data, not from the text of the source, unless noted: active = inhibition above about 22%; inactive = the rest.

SMILES	DNA FID counter	KLF5 inh	GPR7 antagonist	BaF3 tox	Ba/F3 V617F tox	IEC-6 cytotox	IEC-6 tox confirm	GPR7 antag conf	MCHR1 antag
Cc1ccc(N(C)S(=O)(=O)c2ccc(-c3cnc(C4CC4)o3)cc2)cc1	-24	52	37*	/	/	76*	55*	16	37*
O=S(=O)(NC1c2cccc3cccc(c23)C1N1CCNCC1)c1ccc(Cl)cc1 (configuration not stated)	43*	10	49*	11	6	36*	8	48*	47*
CCOc1ccc(C2=NNC(c3cccnc3)=Nc3ccc(OC)cc32)cc1	-7	-9	-5	-1	-2	5	/	/	/
Cc1ccc(CSc2ccc(-c3cccs3)nn2)cc1	-1	-17	-7	-1	-1	0	/	/	/
CCOC(=O)/C(=C/C=C1\Sc2cc(C)c(C)cc2N1CC)C(C)=O	-23	-28	24*	9	7	-2	/	38*	76*
CN(Cc1ccccc1)C1=CC(=[N+]2CCCCC2)CC(C)(C)C1	12	20	40*	79*	98*	34*	19	57*	48*
CCOC(=O)C1(CC2CCCCO2)CCN(Cc2nccn2-c2ccc(OC)cc2)CC1 (configuration not stated)	-6	9	0	0	-1	4	/	/	/
O=C(Nc1ccccc1N1CCN(C(=O)c2ccccc2)CC1)c1ccc([N+](=O)[O-])o1	-36	4	37*	/	/	28*	12	33*	35*
O=C(O)C1CCCCC1C(=O)Nc1ccc(S(=O)(=O)N2CCCC2)cc1 (configuration not stated)	-15	-11	0	/	/	4	/	/	/
CCn1c(C(=O)OC)cc2c1ccn2-c1ccc(F)cc1	-1	-22	19	0	-2	4	/	/	/
BrC(=C\c1ccccc1)/C=N/Nc1ccc2nncn2n1	-8	0	-10	-1	-3	11	/	/	/
[O-]/[N+](=C\c1ccc(OC(F)F)cc1)c1ccccc1	3	-15	14	6	5	4	/	/	/
CCN1CCN(Cc2ccc(NC(=O)c3ccc(C)c(NC(=O)C(=O)c4c[nH]c5ccccc45)c3)cc2C(F)(F)F)CC1	30	-28	36*	/	/	55*	-1	61*	74*
c1ccc(Nc2nc(N3CCOCC3)nc(N3CCOCC3)n2)cc1	-23	-21	-4	3	-2	8	/	/	/
Cc1ccc(OCc2nnc(NC(=O)Cc3cccs3)s2)cc1	5	-12	-11	5	-2	1	/	/	/
O=[N+]([O-])c1c(Nc2cccc(O)c2)cc(Cl)c2nonc12	10	4	35*	/	/	100*	29*	81*	101*
CCN(CC)CCOc1ccc(Br)cc1	9	8	-5	2	0	2	/	/	/
COc1ccc2nc(C)cc(N3CCN(c4ccccc4)CC3)c2c1	3	-10	-1	/	/	4	/	/	/
CCS(=O)(=O)Nc1ccc(-c2nnc(SCC(=O)c3ccc(NC(C)=O)c(OC)c3)o2)cc1	-8	0	-6	4	5	4	/	/	/
CC(C)NS(=O)(=O)c1ccc(OCC(=O)N2CCCC2)c(Cl)c1	-4	-17	-7	3	-2	-6	/	/	/
COc1ccccc1-c1cc(C(=O)NC2CCN(C)CC2)c2ccc(Cl)c(C)c2n1	31	-20	43*	/	/	30*	-3	69*	81*
COc1cc2c3c(c1)C(C)=CC(C)(C)N3C(=O)C2=O	2	-3	27*	-1	-7	87*	44*	19	23*
CC(=O)Nc1ccc(C(=O)OCCC(C)C)cc1	-2	-52	25*	7	-1	25*	23*	11	-2
C=CCn1c(SCc2c(C)noc2C)nc2ccccc2c1=O	-20	58	26*	72*	71*	83*	57*	23	24*
O=C(Cc1ccc(Cl)cc1)Nc1ccncc1	15	-30	-2	9	6	1	/	/	/
SMILES	DNA FID counter	KLF5 inh	GPR7 antagonist	BaF3 tox	Ba/F3 V617F tox	IEC-6 cytotox	IEC-6 tox confirm	GPR7 antag conf	MCHR1 antag
Cn1c(=O)c([N+](=O)[O-])c(Cl)c2ccccc21	6	15	26*	7	3	48*	64*	51*	76*
COc1cc(/C=N\NC(=O)CNC(=O)C2COc3ccccc3O2)ccc1O (configuration not stated)	-5	2	-5	6	0	-1	/	/	/
CCOC(=O)/C(=C\C=C1/Sc2ccccc2N1CC)C(C)=O	-22	-43	28*	7	-1	-6	/	19	36*
CCN(c1ccccc1)S(=O)(=O)c1ccc(NC(=O)c2nc(S(C)(=O)=O)ncc2Cl)cc1	-19	41	98*	/	/	100*	12	97*	102*
N#Cc1c(NCCN)nc(NCc2ccccc2)c2c1CCN(Cc1ccccc1)C2	17	-15	7	5	3	-6	/	/	/
Cc1ccc(-c2ccccc2[C@@H]2C[C@H]3CN(C)C(=O)[C@]34CCCN24)o1	-6	-13	-8	5	-1	-8	/	/	/
CCCCCCCCCCCCCCCCn1cc[n+](C)c1	12	8	31*!	69*	98*	35*	32*	94*	99*
COc1ccc(CCNC(=O)c2cc3c(=O)n4ccccc4nc3n(CCN3CCOCC3)c2=N)cc1	-7	-11	10	/	/	9	/	/	/
Cc1ccc(-n2c(=O)c3cc4c(=O)n(-c5ccc(C)c(C)c5)c(=O)c4c(C(=O)c4ccc(C(=O)O)cc4)c3c2=O)cc1C	-9	-4	-8	-5	-3	-1	/	/	/
CCn1c(-c2ccc(N(C)C)cc2)nc2ccccc21	12	-89	37*	68*	78*	30*	6	17	26*
O=C(c1ccccc1-c1ccccc1)N1CCN(c2ccccn2)CC1	-26	35	27*	55*	75*	34*	39*	23	24*
